Measured values: PubChem BioAssay (Tox21)
Results filed as inconclusive are left out. A call without a number means that no potency is given here. Calls of active or inactive are those of the source. Unless noted, the call rests on the fitted dose curve; in most records, active means well fitted curve in the direction sought with a large enough effect in the repeat runs; inconclusive means weak or mixed curves; inactive means no such curve, though single readings can be large; an effect the other way counts as inactive or inconclusive.

Tests used:
[1] = qHTS assay to identify small molecule agonists of the RXR signaling pathway - cell viability counter screen (AID 1159529); conditions: RXR-alpha-bla HEK293T viability, CellTiter-Glo, 16 h; series mostly up to 76.8 µM;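 further: HEK 293T cells carrying an RXR-alpha UAS beta-lactamase reporter; nearly all actives have a fitted effect of over 50% in size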
In short: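 Same-well viability check after the LiveBLAzer FRET read: CellTiter-Glo added, luminescence measured after 30 min at room temperature. Reporter HEK 293T cells had been treated with compounds for 16 hr following a 5 hr preincubation.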

[2] = qHTS assay to identify small molecule antagonists of the retinoid acid receptor (RAR) signaling pathway - cell viability counter screen (AID 1159551); conditions: C3RL4 cells viability, ATP luminescence (CellTiter-Glo), 6 h; series mostly up to 92.4 µM; further: nearly all actives have a fitted effect of over 35% in size; further: potency means the concentration at half of the fitted maximal effect
In short: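 Viability of C3RL4 cells is quantified from ATP by luminescence after 6 h treatment at 37 C with compounds and 1 uM retinol.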

[3] = qHTS assay to identify small molecule antagonists of the retinoic acid receptor (RAR) signaling pathway (AID 1159552; further: nearly all actives have a fitted effect of over 50% in size; further: potency means the concentration at half of the fitted maximal effect); conditions: C3RL4 RARE luciferase reporter, retinol-stimulated, 6 h; series mostly up to 92.4 µM
In short: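 Readout: luciferase luminescence, 30 min post-reagent at RT. Setup: C3RL4 RARE reporter cells, compounds plus retinol 1 uM final, 6 hr incubation at 37 C and 5% CO2.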

[4] = qHTS assay to identify small molecule agonists of the retinoic acid receptor (RAR) signaling pathway (AID 1159553); conditions: C3RL4 RARE luciferase reporter, agonist, 6 h; series mostly up to 73.3 µM; further: potency means the concentration at half of the fitted maximal effect
In short: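 Compounds dissolved in DMSO were pinned onto C3RL4 cells seeded the previous day, and plates were held 6 hr at 37 C. RARE-driven luciferase output was then read by luminescence.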

[5] = qHTS assay to identify small molecule antagonists of the estrogen related receptor (ERR) signaling pathway from Tox21 library - cell viability counter screen (AID 1224834); conditions: ERR reporter cells viability, CellTiter-Fluor, 17.5 h; series mostly up to 92.4 µM; further: nearly all actives have a fitted effect of over 30% in size; further: potency means the concentration at half of the fitted maximal effect
In short: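 In this quantitative HTS format, ERR cells receive compounds in DMSO and are incubated for 17.5 h at 37 C. Live-cell protease activity is then detected with CellTiter-Fluor.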

[6] = qHTS assay to identify small molecule antagonists of the estrogen related receptor signaling pathway with the pleiotropic PPARgamma coactivator (PGC) cell viability counter screen (AID 1224822;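 further: viability read after 17.5 h compound exposure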); conditions: ERR/PGC reporter cell line viability counter screen; series mostly up to 46.1 µM
In short: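 Viable cell signal (CellTiter-Fluor, 30 min, 37 C/5% CO2) was measured in PGC/ERR cells after a 17.5 h compound incubation.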

[7] = qHTS assay to identify small molecule antagonists of the estrogen related receptor (ERR) signaling pathway (AID 1224819; further: potency means the concentration at half of the fitted maximal effect; nearly all actives have a fitted effect of over 50% in size); conditions: ERR reporter cell line, luciferase inhibition; series mostly up to 46.1 µM
In short: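 ERR reporter cells were plated at 2,000 cells/well and left 6 h at 37 C/5% CO2 before pin-tool transfer of compounds in DMSO. After 18 h at 37 C, One-Glo was added and luminescence was read 30 min later at room temperature.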

[8] = qHTS assay to identify small molecule agonists of the estrogen related receptor (ERR) signaling pathway (AID 1224820); conditions: ERR reporter cell line, luciferase agonist mode; series mostly up to 46.1 µM
In short: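 An ERR cell line provided by NTP was seeded at 2,000 cells per well and allowed to settle for 6 h before compounds in DMSO were added. After 18 h at 37 C, luciferase activity was measured by One-Glo luminescence.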

[9] = test system: estrogen-related receptor alpha (ERRalpha) with PGC-1alpha coactivator, human; assay: qHTS assay to identify small molecule antagonists of the estrogen related receptor signaling pathway with the pleiotropic PPARgamma coactivator (PGC) (AID 1224821; calls by dose curve; further: potency means the concentration at half of the fitted maximal effect; nearly all actives have a fitted effect of over 50% in size); conditions: ERR/PGC reporter cell line, luciferase, antagonist mode; series mostly up to 46.1 µM
In short: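 A PGC/ERR cell line supplied by NTP is seeded, allowed 6 h at 37 C, and treated with test compounds in DMSO for 18 h. Signal is then measured as luciferase luminescence using One-Glo.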

[10] = qHTS assay to identify small molecule agonists of the estrogen related receptor signaling pathway with the pleiotropic PPARgamma coactivator (PGC) (AID 1224823); conditions: ERR/PGC reporter cell line, luciferase agonist mode; series mostly up to 46.1 µM
In short: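 Compounds dissolved in DMSO are added by pin tool to PGC/ERR cells that have settled for 6 h, and incubation continues 18 h at 37 C. Reporter output is measured as One-Glo luminescence.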

In the case of `CCNc1nc(N)nc(Cl)n1`, the Potency [1] is reported as “inactive”, the Potency [2] is reported as “inactive” and the Potency [3] is reported as 21.7 µM (active). For the same molecule, the Potency [4] was “inactive” and the Potency [5] was “inactive”.
With `CCOC(=O)c1c(N)sc2c1CCN(Cc1ccccc1)C2` the Potency [1] was “inactive”, the Potency [2] was “inactive” and the Potency [3] was “inactive”. The Potency [4] was “inactive” and the Potency [5] was “inactive”.
With `CCCCCCC(O)CCCCCCCCCCC(=O)OC` (centres undefined) the Potency [1] was “inactive”, the Potency [2] was “inactive” and the Potency [3] was “inactive”. The Potency [4] was “inactive” and the Potency [5] was “inactive”.
For `O=C(O)c1ccc(O)cc1O`, the Potency [1] was “inactive”, the Potency [2] was “inactive” and the Potency [3] was “inactive”. The Potency [4] was “inactive” and the Potency [5] was “inactive”.
For `CCCCCC`, the Potency [1] was “inactive”, the Potency [2] was “inactive” and the Potency [3] was “inactive”. The Potency [4] was “inactive” and the Potency [5] was “inactive”.
For `CC(C)(O)CCc1ccccc1`, the Potency [1] was “inactive”, the Potency [2] was “inactive” and the Potency [3] was “inactive”. For the same molecule, the Potency [4] was “inactive” and the Potency [5] was “inactive”.
For `CC(C)C1CCC(C(=O)N[C@H](Cc2ccccc2)C(=O)O)CC1` (some centres undefined), the Potency [1] was “inactive”, the Potency [2] was “inactive” and the Potency [3] was “inactive”. For the same molecule, the Potency [4] was “inactive” and the Potency [5] was “inactive”.
In the case of `CCCCCCOC(=O)CCCCC`, the Potency [1] is reported as “inactive”, the Potency [2] is reported as “inactive” and the Potency [3] is reported as “inactive”. The Potency [4] was “inactive” and the Potency [5] was “inactive”.
With `CC(=O)NNC(C)=O` the Potency [1] was “inactive”, the Potency [2] was “inactive” and the Potency [3] was “inactive”. The Potency [4] was “inactive” and the Potency [5] was “inactive”.
For `COC(=O)CC(C(C)=O)C(=O)OC` (centres undefined), the Potency [1] was “inactive”, the Potency [2] was “inactive” and the Potency [3] was “inactive”. For the same molecule, the Potency [4] was “inactive” and the Potency [5] was “inactive”.
In the case of `CNc1c2c(nn1C)CCCC2`, the Potency [1] is reported as “inactive”, the Potency [2] is reported as “inactive” and the Potency [3] is reported as “inactive”. For the same molecule, the Potency [4] was “inactive” and the Potency [5] was “inactive”.
In the case of `CCCCCCCCCCCCCCCCCC(=O)OCC(CC)CCCC` (centres undefined), the Potency [1] is reported as “inactive”, the Potency [2] is reported as “inactive” and the Potency [3] is reported as “inactive”. The Potency [4] was “inactive” and the Potency [5] was “inactive”.
With `CC1CCc2nccnc21` (centres undefined) the Potency [1] was “inactive”, the Potency [2] was “inactive” and the Potency [3] was “inactive”. The Potency [4] was “inactive” and the Potency [5] was “inactive”.
With `O=S(=O)(Cl)c1c(Cl)cccc1Cl` the Potency [1] was “inactive”, the Potency [2] was “inactive” and the Potency [3] was “inactive”. The Potency [4] was “inactive” and the Potency [5] was “inactive”.
In the case of `O=C1OC(=O)c2c(Br)c(Br)c(Br)c(Br)c21`, the Potency [1] is reported as “inactive”, the Potency [2] is reported as “inactive” and the Potency [3] is reported as “inactive”. For the same molecule, the Potency [4] was “inactive” and the Potency [5] was “inactive”.
For `O=C(O)CCC(=O)c1ccc(-c2ccccc2)cc1`, the Potency [1] was “inactive”, the Potency [2] was “inactive” and the Potency [3] was “inactive”. For the same molecule, the Potency [4] was 11.9 µM (active) and the Potency [5] was “inactive”.
For `CC1C(C)(C)C2=C(C(=O)CCC2)C1(C)C` (centres undefined), the Potency [1] was “inactive”, the Potency [2] was “inactive” and the Potency [3] was “inactive”. For the same molecule, the Potency [4] was “inactive” and the Potency [5] was “inactive”.
For `FC(F)(F)C(F)(F)C(F)(F)C(F)(F)CCI`, the Potency [1] was “inactive”, the Potency [2] was “inactive” and the Potency [3] was “inactive”. For the same molecule, the Potency [4] was “inactive” and the Potency [5] was “inactive”.
In the case of `O=P(O)(O)Oc1ccccc1`, the Potency [1] is reported as “inactive”, the Potency [2] is reported as “inactive” and the Potency [3] is reported as “inactive”. For the same molecule, the Potency [4] was “inactive” and the Potency [5] was “inactive”.
With `COC(=O)c1sccc1S(N)(=O)=O` the Potency [1] was “inactive”, the Potency [2] was “inactive” and the Potency [3] was “inactive”. The Potency [4] was “inactive” and the Potency [5] was “inactive”.
With `CSSc1ccoc1C` the Potency [1] was “inactive”, the Potency [2] was “inactive” and the Potency [3] was “inactive”. The Potency [4] was 0.0431 µM (active) and the Potency [5] was “inactive”.
With `CCOc1ncc(F)c(=O)[nH]1` the Potency [1] was “inactive”, the Potency [2] was “inactive” and the Potency [3] was “inactive”. For the same molecule, the Potency [4] was “inactive” and the Potency [5] was “inactive”.
For `CC(C)c1ccc(C#N)cc1`, the Potency [1] was “inactive”, the Potency [2] was “inactive” and the Potency [3] was “inactive”. For the same molecule, the Potency [4] was “inactive” and the Potency [5] was “inactive”.
For `CCCCCCC(CO)CCCC` (centres undefined), the Potency [1] was “inactive”, the Potency [2] was “inactive” and the Potency [3] was “inactive”. The Potency [4] was “inactive” and the Potency [5] was “inactive”.
With `Cc1cccc2sc(N)nc12` the Potency [1] was “inactive”, the Potency [2] was “inactive” and the Potency [3] was “inactive”. For the same molecule, the Potency [5] was “inactive”.
In the case of `CC(C)COC(=O)c1ccc(O)cc1`, the Potency [1] is reported as “inactive”, the Potency [2] is reported as “inactive” and the Potency [3] is reported as “inactive”. The Potency [5] was “inactive”.
In the case of `[Cl][Nd]([Cl])[Cl]`, the Potency [1] is reported as “inactive”, the Potency [2] is reported as “inactive” and the Potency [4] is reported as “inactive”. For the same molecule, the Potency [5] was “inactive”.
For `CC(=O)NCCO`, the Potency [1] was “inactive”, the Potency [2] was “inactive” and the Potency [3] was “inactive”. The Potency [5] was “inactive”.
With `CCN(CC)CCNC(=O)c1cc(Cl)c(N)cc1OC` the Potency [1] was “inactive”, the Potency [2] was “inactive” and the outcome [6] was “inactive”. For the same molecule, the Potency [5] was “inactive”.
With `COc1cc(OC)c2ccc(=O)oc2c1` the Potency [1] was “inactive”, the Potency [2] was “inactive” and the Potency [5] was “inactive”.
In the case of `CC(C)(C)CCCCCCOC(=O)c1ccccc1C(=O)OCCCCCCC(C)(C)C`, the Potency [1] is reported as “inactive”, the Potency [2] is reported as “inactive” and the Potency [4] is reported as “inactive”. For the same molecule, the Potency [5] was “inactive”.
With `CCN(CC)CC(=O)Nc1c(C)cccc1C(=O)OC` the Potency [1] was “inactive”, the Potency [2] was “inactive” and the Potency [5] was “inactive”.
In the case of `COC(=O)C1=C(C)NC(C)=C(C(=O)OC(C)(C)CN(C)CCC(c2ccccc2)c2ccccc2)C1c1cccc([N+](=O)[O-])c1` (centres undefined), the Potency [1] is reported as “inactive”, the Potency [2] is reported as “inactive” and the Potency [7] is reported as 19.6 µM (active). For the same molecule, the outcome [8] was “inactive”, the Potency [9] was 13.9 µM (active) and the outcome [10] was “inactive”. The Potency [5] was 23.7 µM (active).
For `CCCCCCCCCCCCCCCC(=O)OCC`, the Potency [1] was “inactive”, the Potency [2] was “inactive” and the Potency [4] was “inactive”. For the same molecule, the Potency [5] was “inactive”.
With `Cc1c(C2(c3cc(Br)c(O)c(Br)c3C)OS(=O)(=O)c3ccccc32)cc(Br)c(O)c1Br` the Potency [1] was “inactive”, the Potency [2] was 7.47 µM (active) and the Potency [3] was 13.3 µM (active). The Potency [5] was 14.9 µM (active).
With `OCC(CO)n1cnc(-c2ccc(F)cc2)c1-c1ccnc(Oc2ccccc2)n1` the Potency [1] was “inactive”, the Potency [2] was “inactive” and the Potency [5] was “inactive”.
In the case of `O=[N+]([O-])c1ccc2ncccc2c1`, the Potency [1] is reported as “inactive”, the Potency [2] is reported as “inactive” and the Potency [4] is reported as “inactive”.
In the case of `CCOC(=O)Oc1ccc(CCNC(=O)[C@H](CCSC)NC(C)=O)cc1OC(=O)OCC`, the Potency [1] is reported as “inactive”, the Potency [2] is reported as “inactive” and the Potency [5] is reported as “inactive”.
